A selection: hits, their analogues and other compounds. The true share with any hit is near 1.1%.
MOR-DOR inv ag: inverse agonist of human OPRM1-OPRD1 heterodimerization; inhibition, % at 9.3 µM; 340,000 compounds, 0.21% hits; AID 504357; cell-based MOR-DOR heterodimer luminescence, inverse agonism; in the data active = inhibition above about 22%, passing the limit was not always enough
Target sequence (P35372 whole entry, looked up): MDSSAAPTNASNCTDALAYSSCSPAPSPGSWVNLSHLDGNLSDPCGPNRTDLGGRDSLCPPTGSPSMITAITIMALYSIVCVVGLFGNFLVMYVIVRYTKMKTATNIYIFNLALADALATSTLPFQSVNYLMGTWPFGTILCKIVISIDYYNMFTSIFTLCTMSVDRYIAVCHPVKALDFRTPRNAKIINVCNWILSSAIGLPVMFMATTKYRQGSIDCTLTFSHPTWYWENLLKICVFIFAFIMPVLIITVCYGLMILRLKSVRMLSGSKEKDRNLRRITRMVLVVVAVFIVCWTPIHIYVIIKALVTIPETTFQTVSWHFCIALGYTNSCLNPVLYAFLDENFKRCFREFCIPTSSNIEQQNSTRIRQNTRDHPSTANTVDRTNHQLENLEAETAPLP
Target sequence (P41143 whole entry, looked up): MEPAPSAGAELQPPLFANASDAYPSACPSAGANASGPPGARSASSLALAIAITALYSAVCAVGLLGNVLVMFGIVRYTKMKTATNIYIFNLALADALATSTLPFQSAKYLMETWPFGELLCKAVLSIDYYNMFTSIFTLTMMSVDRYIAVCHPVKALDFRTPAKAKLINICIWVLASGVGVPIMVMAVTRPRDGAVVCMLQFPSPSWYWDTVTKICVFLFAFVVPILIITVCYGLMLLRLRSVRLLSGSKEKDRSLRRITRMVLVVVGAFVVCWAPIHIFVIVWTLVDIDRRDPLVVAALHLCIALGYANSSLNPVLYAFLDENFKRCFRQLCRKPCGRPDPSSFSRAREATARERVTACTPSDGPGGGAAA
MOR-DOR ag-1: agonists of human mu-delta opioid receptor heterodimerization; P35372+P41143; cells, OPRM1-OPRD1 heterodimerization, luminescence; activation, % at 9.3 µM; 340,000 compounds, 0.3% hits; AID 504326
HTR5A ag ctr: counter-screen for OPRM1-OPRD1 agonists: human HTR5A agonism; HTR5A agonist assay, luminescence, cell-based; AID 504692; activation, % at 9.3 µM; 340,000 compounds, 0.61% hits; P47898; in the data active = activation mostly above about 9.5%, no sharp cut-off; inactive = mostly below about 7.6%
HTR5A inv ag: inverse agonist of human HTR5A in OPRM1-OPRD1 counter-screen. HTR5A cell line, luminescence, inverse agonism. P47898. 340,000 compounds, 0.083% hits. inhibition, % at 9.3 µM. AID 504634; in the data active = inhibition mostly above about 23%, no sharp cut-off; inactive = mostly below about 18%
MOR-DOR ag-2: promotes OPRM1-OPRD1 heterodimerization in HTR5A counter-screen; shares compounds with HTR5A ag ctr; U2OS counter-screen cells, complementation luminescence, 3 h; activation, % at 9.3 µM; 800 compounds, 13% hits
HTR5A ag conf: confirmation of human HTR5A agonists | shares compounds with HTR5A ag ctr | HTR5A agonist cell assay, luminescence | activation, % at 9.3 µM | 800 compounds, 17% hits; in the data active = activation above about 17%
Each line names hits and unclear results; the compound was inactive in the other large screens (follow-up assays come after a bar, where shown). Rule as the data show it, unless noted: active = activation above about 18%; inactive = the rest.

O=C(NCCc1c[nH]c2ccccc12)C1CCN(c2nnc(N3CCCC3=O)s2)CC1	HTR5A ag ctr 42 | MOR-DOR ag-2 inactive | HTR5A ag conf 47
C/C(=N\NC(=O)CNc1cccc(C)c1)c1ccc(Br)s1	HTR5A ag ctr 24.9 | MOR-DOR ag-2 inactive | HTR5A ag conf 33.8
COC(=O)C1=C(C)N(c2cc(Cl)cc(Cl)c2)C(=O)C1	HTR5A ag ctr 15.3 | MOR-DOR ag-2 inactive | HTR5A ag conf inactive
COc1cccc(-c2nc3ccc(C(=O)N4CCCC(O)C4)cc3o2)c1 (configuration not stated)	none
COc1ccccc1N1CCN(C(=O)c2ccc(Cn3c(=O)[nH]c4ccsc4c3=O)cc2)CC1	HTR5A ag ctr 16.0 | MOR-DOR ag-2 inactive | HTR5A ag conf inactive
C/C(=N/NC(=O)CNC(=O)c1ccccc1)c1ccc(C)cc1	none
O=C(COC(=O)CCC(=O)c1cccs1)Nc1cccc(F)c1	HTR5A ag ctr 17.6 | MOR-DOR ag-2 inactive | HTR5A ag conf inactive
COc1ccc(/C=N/NC(=O)CNS(=O)(=O)c2ccccc2)cc1	HTR5A ag ctr 21 | MOR-DOR ag-2 inactive | HTR5A ag conf inactive
Cc1cc(C(C)(C)C)ccc1OCCCCN1CCCC1	none
COc1ccc(Cl)cc1NC(=O)NCc1ccccn1	HTR5A ag ctr 17 | MOR-DOR ag-2 inactive | HTR5A ag conf inactive
COc1ccc(C(=O)Nc2cccc([N+](=O)[O-])c2)cc1Br	HTR5A ag ctr 18.7 | MOR-DOR ag-2 inactive | HTR5A ag conf inactive
CC(=O)NCC1CCCN(Cc2cn(-c3ccccc3)nc2-c2ccc3c(c2)OCO3)C1 (configuration not stated)	none
O=c1[nH]c2ccccc2cc1-c1nnn(-c2ccccc2)n1	HTR5A ag ctr 20.7 | MOR-DOR ag-2 59.5 | HTR5A ag conf inactive
O=S(=O)(NCc1ccc(F)cc1)c1cccc(S(=O)(=O)N2CCOCC2)c1	HTR5A ag ctr 20 | MOR-DOR ag-2 inactive | HTR5A ag conf inactive
C(=C\c1nccc2c1[nH]c1ccccc12)/c1ccccc1	none
Cc1c(NC(=S)/C=C2\N(C)c3ccccc3C2(C)C)c(=O)n(-c2ccccc2)n1C	none
COc1ccc(OCCC(=O)Nc2cc3c(cc2C(=O)O)OCCCO3)cc1	HTR5A ag ctr 15.4 | MOR-DOR ag-2 inactive | HTR5A ag conf inactive
O=C(O/N=C1\CCCc2ccccc21)c1ccc(F)cc1	none
CC(=O)Nc1ccc(/C=N/NC(=O)CNS(=O)(=O)c2ccccc2)cc1	none
COc1ccc(CN(C)CCc2ccccn2)c(OC)c1OC	none
Oc1c(Br)cc(Br)cc1CNc1cccc2cccnc12	HTR5A ag ctr 16 | MOR-DOR ag-2 inactive | HTR5A ag conf inactive
COCCn1c(N)c(Sc2ccc(C)cc2)c(=O)[nH]c1=O	none
Cc1ccc(C)c(NS(=O)(=O)c2ccc(NC(=O)c3ccco3)cc2)c1	none
Cc1nc(N)nc(N)c1CCCc1ccc(Cl)c(Cl)c1	HTR5A ag ctr 17.5 | MOR-DOR ag-2 inactive | HTR5A ag conf inactive
CC1=NNC(=O)/C1=C\c1cn(-c2ccccc2)nc1-c1cccs1	HTR5A ag ctr 16.9 | MOR-DOR ag-2 inactive | HTR5A ag conf inactive
O=C(C1=C(O)C(=O)N(CCN2CCOCC2)C1c1ccc(F)cc1)c1cc2ccccc2o1 (configuration not stated)	none
CCN(Cc1ccccc1)C(=O)CC1Oc2ccccc2NC1=O (configuration not stated)	none
Cn1cccc1C(=O)NC(=O)COC(=O)CNS(=O)(=O)c1ccc(Br)cc1	HTR5A ag ctr 17 | MOR-DOR ag-2 inactive | HTR5A ag conf inactive
COc1ccc(OC)c(NC(=O)COC(=O)c2cc3c(s2)CCC3)c1	HTR5A ag ctr 14.8 | MOR-DOR ag-2 inactive | HTR5A ag conf inactive
CCOC(=O)C1CCCN(CCc2ccccc2)C1 (configuration not stated)	none
O=C(CNc1ccc(F)cc1)N/N=C1\CCCc2ccccc21	HTR5A ag ctr 15.9 | MOR-DOR ag-2 inactive | HTR5A ag conf 17.1
C=CCNC(=O)c1onc(CSc2ccccc2)c1C(=O)NCC=C	none
Cc1ccc(C)c(S(=O)(=O)N/N=C/c2ccc(N(C)C)cc2)c1	none
CC[C@@]12C(=O)N(c3cccc(F)c3)C(=O)N1[C@H](c1ccc(Cl)cc1)[C@@H]1C(=O)N(C3CCCCC3)C(=O)[C@@H]12	HTR5A ag ctr 15.3 | MOR-DOR ag-2 18.9 | HTR5A ag conf inactive
COc1ccc2[nH]cc(CCNS(=O)(=O)Cc3ccccc3)c2c1	HTR5A ag ctr 22.4 | MOR-DOR ag-2 inactive | HTR5A ag conf inactive
CC(C)c1ccc(NC(=O)COc2nnc(-c3cccs3)c(-c3cccs3)n2)cc1	none
CC1Cc2ccccc2N1C(=O)Cn1nc(C(=O)O)c2ccccc2c1=O (configuration not stated)	HTR5A ag ctr 63.0 | MOR-DOR ag-2 inactive | HTR5A ag conf inactive
COc1cc(C(=O)NCC(=O)N/N=C/c2ccc(OC(=O)c3ccco3)cc2)cc(OC)c1OC	HTR5A ag ctr 22 | MOR-DOR ag-2 inactive | HTR5A ag conf inactive
c1ccc2c(c1)nc(N1CCOCC1)c1ccccc12	HTR5A ag ctr 19 | MOR-DOR ag-2 inactive | HTR5A ag conf inactive
O=C(N/N=C\c1cccnc1)c1ccccc1O	none
COc1ccc(S(=O)(=O)N2CCOCC2)cc1C(=O)NCc1c(C)nn(Cc2ccccc2)c1C	none
Cc1cccc(/C=N/NC(=O)c2ccc(NC(=O)c3ccc(F)cc3)cc2)n1	HTR5A ag ctr 21.4 | MOR-DOR ag-2 inactive | HTR5A ag conf inactive
O=C(O)c1cccc(CN2C(=O)c3ccccc3C2=O)c1	none
O=C(Cn1cc(CNC(=O)C2CCCCC2)nn1)Nc1cc(C(F)(F)F)ccc1Cl	HTR5A ag ctr 20.3 | MOR-DOR ag-2 inactive | HTR5A ag conf inactive
COc1ccc2c(c1)Cc1sc(NC(C)=O)nc1-2	HTR5A ag ctr 15 | MOR-DOR ag-2 inactive | HTR5A ag conf inactive
NC(=O)COC(=O)c1ccc(S(=O)(=O)N2CCCCCC2)cc1	none
COc1ccc2[nH]cc(CCNC(=O)Cc3ccc(Cl)cc3)c2c1	HTR5A ag ctr 17.2 | MOR-DOR ag-2 inactive | HTR5A ag conf 37.2
CC(C)(C)c1ccc(S(=O)(=O)CCc2ccccn2)cc1	HTR5A ag ctr 24.2 | MOR-DOR ag-2 inactive | HTR5A ag conf inactive
CC(C)(C)c1ccc(C(=O)NN=C2CCCC2)cc1	HTR5A ag ctr 15 | MOR-DOR ag-2 inactive | HTR5A ag conf inactive

Source: PubChem (The Scripps Research Institute Molecular Screening Center)
